In the library only some 12% were active in any assay of this set; here they are far more common.
PLK1 PBD inh = qHTS for Inhibitors of PLK1-PDB (polo-like kinase 1 - polo-box domain): Primary Screen; AID 720504, 2013; Potency, µM, without a hit: max response, negative = inhibition, actives largely listed as inhibitors; Plk1 PBD binding of FITC phosphopeptide, fluorescence polarization; actives 2.8% (n = 360,000); also: series mostly up to about 57 µM; % is scaled to controls: 0 for no effect and ±100 for the full control effect; nearly all actives have a fitted effect of over 65% in size
G9a inh = qHTS Assay for Inhibitors of Histone Lysine Methyltransferase G9a | Histone-lysine N-methyltransferase EHMT2 (Homo sapiens), Q96KQ7 | G9a H3K9 monomethylation, AlphaScreen, 2 h | Potency, µM (top dose mostly 102 µM), without a hit: top-dose activity, negative = inhibition, most hits filed as inhibitors | actives 8.8% (n = 350,000) | AID 504332, 2011; also: % is scaled to controls: 0 for no effect and ±100 for the full control effect; nearly all actives have a fitted effect of over 75% in size
Target sequence (Q96KQ7 913-1193 limits assumed): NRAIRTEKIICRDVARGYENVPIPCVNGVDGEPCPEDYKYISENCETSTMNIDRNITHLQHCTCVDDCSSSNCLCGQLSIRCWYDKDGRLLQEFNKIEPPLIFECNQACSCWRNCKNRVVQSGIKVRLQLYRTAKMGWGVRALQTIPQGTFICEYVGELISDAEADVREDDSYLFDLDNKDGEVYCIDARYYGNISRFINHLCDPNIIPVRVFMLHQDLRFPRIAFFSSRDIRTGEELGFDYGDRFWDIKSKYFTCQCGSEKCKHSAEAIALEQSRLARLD
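Enzyme 20 nM + cpd, 15 min RT; add b-H3K9 pep 500 nM / SAM 20 uM; 2 h RT; anti-H3K9me1 Ab 0.5 ug/mL + SA donor / anti-rabbit acceptor beads 20 ug/mL each, 10 min; AlphaScreen read.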
JMJD2A Tudor inh = qHTS Assay for Inhibitors of JMJD2A-Tudor Domain; Lysine-specific demethylase 4A (Homo sapiens), O75164; AlphaScreen JMJD2A-Tudor / H3K4me3 peptide binding; Potency, µM (highest dose often 114 µM), for inactives: top-dose activity change, negative = inhibition, usual class: inhibitors; actives 4.4% (n = 390,000); AID 504339, 2011; also: % is scaled to controls: 0 for no effect and ±100 for the full control effect; nearly all actives have a fitted effect of over 50% in size
HP1b binding inh = HTS for Inhibitors of HP1-beta Chromodomain Interactions with Methylated Histone Tails. Chromobox protein homolog 1 (Homo sapiens), P83916. AlphaScreen HP1-beta / biotin-H3K9me3 peptide binding. Potency, µM (titrated, usually from 114 µM), inactives show at the highest dose activity change, negative = inhibition, actives largely listed as inhibitors. actives 0.56% (n = 390,000); also: nearly all actives have a fitted effect of over 70% in size
Target sequence (P83916 whole entry, looked up): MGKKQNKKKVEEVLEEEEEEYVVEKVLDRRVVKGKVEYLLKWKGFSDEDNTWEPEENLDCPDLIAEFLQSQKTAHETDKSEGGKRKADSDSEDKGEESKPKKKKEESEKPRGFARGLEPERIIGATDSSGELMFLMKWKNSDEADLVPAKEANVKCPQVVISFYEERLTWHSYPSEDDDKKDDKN
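HP1-beta protein (50 nM final) preincubated 30 min at room temperature with biotinylated H3(1-18)K9me3 peptide (50 nM) in PBS pH 7.4, 0.01% Tween-20, then compound added for 30 min. AlphaScreen streptavidin donor/nickel chelate acceptor beads (10 ug/mL final), 30 min dark, luminescence read.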
Sfp PPTase inh = qHTS Assay for Inhibitors of Bacillus subtilis Sfp phosphopantetheinyl transferase (PPTase); AID 1490, 2009; actives 3.5% (n = 310,000); Biochemical Sfp PPTase activity, qHTS; Potency, µM, inactives show largest response in the series, negative = inhibition, actives largely listed as inhibitors; 4'-phosphopantetheinyl transferase ffp (Bacillus subtilis), Q9F4F7;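 also: the enzyme is Sfp with the accession as filed and its product quenches rhodamine fluorescence; 0% = enzyme reaction without inhibitor and -100% = no enzyme wells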
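With Hepes-Na pH 7.6 buffer containing 10 mM MgCl2, Sfp (15 nM) modified BHQ-2-YbbR (12.5 uM) using rhodamine-CoA (5 uM). Two reads 30 minutes apart at 525/598 nm yielded each well's rate.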
BAZ2B block = qHTS Assay for Inhibitors of BAZ2B; Potency, µM (highest dose often 114 µM), inactives show at the highest dose activity change, negative = inhibition, usual class: inhibitors; Bromodomain adjacent to zinc finger domain protein 2B (Homo sapiens), Q9UIF8; actives 4.4% (n = 360,000); AlphaScreen BAZ2B-H3K14Ac peptide displacement; also: % is scaled to controls: 0 for no effect and ±100 for the full control effect; nearly all actives have a fitted effect of over 60% in size
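AlphaScreen displacement: compounds (up to 110uM) incubated 30 min at room temperature with a preformed 50 nM BAZ2B/50 nM biotinylated H3K14Ac peptide complex in PBS pH 7.4 with Tween-20. Donor and acceptor beads at 10 ug/mL final added, 20 min light-protected before reading.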
An asterisk follows results filed as active; ? = inconclusive; / = no result given; [ ] = remark or other dose. Calls follow the shape of the dose curve; as a rule, active = well fitted curve in the direction sought with a large enough effect; inconclusive = small, poorly fitted or top-dose-only effect, or another doubt; inactive = no such curve, though single readings can be large; an effect the other way counts as inactive or inconclusive. Potency is read from the fitted curve at half-maximal effect.

SMILES | PLK1 PBD inh | G9a inh | JMJD2A Tudor inh | HP1b binding inh | Sfp PPTase inh | BAZ2B block
CCOC(=O)C1CCN(C(=O)c2cc3ccc4cccnc4c3[nH]2)CC1 | / | -24.5%[59 µM] | -14.6% | 29.2% | / | 5.7%[57.1 µM]
CCc1ccc(N=C2NC(=O)/C(=C/c3ccc(OCC(=O)O)c(OC)c3)S2)cc1 | ? | / | 28.2µM* | 44.7µM* | 11.9% | 7.08µM*
O=C(CN1CCN(Cc2ccccc2Cl)C1=O)N1CCCCCC1 | -5.2% | -3.8% | -21.3% | 27.0% | 17.5% | -23.9%
COC(=O)CSc1nc(C)cc(C)n1 | 7.52µM* | -0.9% | 14.1µM* | -10.4% | 14.2% | -15.3%
COc1ccc(N2CCN(C(=O)c3cccc(Cn4cc(Cl)cn4)c3)CC2)cc1 | -8.2% | 17.8µM* | ? | -25.5% | -20.6% | ?
Cc1ccc(NC(=O)c2noc3c2CCC3)cc1C | ? | ? | 39.8µM* | 50.1µM* | 6.6% | 44.7µM*
Cc1cc(C(C)(C)C)nc2[nH]n(-c3ccccc3)c(=O)c12 | -6.3% | -1.1% | -24.6% | 17.3% | 6.1% | -9.8%
O=C(NCC#CCOCc1ccccc1)c1ccccc1 | 26.7µM* | 50.1µM* | -5.6% | 41.4% | -3.3% | 3.6%
Cc1ccc(NC(=O)COC(=O)CCc2ccccc2)cc1S(=O)(=O)N1CCOCC1 | -6.0% | / | -11.3% | 33.1% | / | /
CCC(C)C(=O)O[C@H]1C[C@@H](C)C=C2C=C[C@H](C)[C@H](CC[C@@H]3C[C@@H](O)CC(=O)O3)C21 (stereo not given in full) | / | / | / | / | 8.2% | /
Cc1c(C(O)CN2CCN(Cc3ccc4c(c3)OCO4)CC2)c2ccccc2n1C (stereo not given) | -13.6% | ? | 56.2µM* | -38.0% | 1.2% | ?
S=c1[nH]ccc2ccccc12 | ? | / | -17.4% | 28.4% | / | /
COCC(C)OC(=O)/C(C#N)=C\c1coc2ccc(C)cc2c1=O (stereo not given) | 10.6µM* | ? | -7.1% | 32.6% | -16.7% | 8.9%
NS(=O)(=O)c1ccc(-c2ccc(/C=N/Nc3ccc(C(=O)O)cc3)o2)cc1 | -11.7% | / | -14.0%[11.4 µM] | 13.6% | 50.1µM* | -7.1%
COc1ccc(NC(=O)CN(C)C(=O)c2cccc(S(=O)(=O)N3CCN(Cc4ccccc4)CC3)c2)cc1 | -13.7% | 17.8µM* | -22.0% | 11.3% | 50.1µM* | ?
COc1cc([C@@H]2c3cc4c(cc3[C@@H](O[C@@H]3O[C@H]5CO[C@@H](C)O[C@@H]5[C@@H](O)[C@H]3O)[C@@H]3COC(=O)[C@@H]23)OCO4)cc(OC)c1O | / | / | / | / | 89.1µM* | /
Cc1ccc(C(=O)c2coc3cc([N+](=O)[O-])c(O)c([N+](=O)[O-])c23)cc1 | ? | 8.91µM* | 56.2µM* | ? | 39.8µM* | 44.7µM*
Cc1cn(CCC(=O)Nc2ccc(N3CCOCC3)cc2)c2ccccc12 | -14.9% | 44.7µM* | ? | -9.7% | -2.8% | ?
COC(=O)/C(=N/Nc1ccccc1Cl)Sc1nnc(C(O)c2ccccc2)n1-c1ccccc1 (stereo not given) | -8.7% | 44.7µM* | -17.8% | 30.2% | -22.1% | 15.0%
C=CCNC(=O)COC(=O)c1c2c(nc3ccccc13)CCC2 | ? | 39.8µM* | 28.2µM* | ? | 6.7% | 50.1µM*
N#Cc1cccc(NC(=O)CSc2ccc3c4c(cccc24)C(=O)c2ccccc2-3)c1 | ? | ? | -15.6% | 28.2% | 11.4% | -3.2%
COC(=O)c1cc2c([nH]c1=O)CCCC2=O | -10.3% | / | -6.5% | 32.2% | / | /
C=CCn1c(SCC(=O)Nc2cc(C)on2)nnc1C1COc2ccccc2O1 (stereo not given) | 0.6% | 28.1% | -2.1% | 45.1% | -16.3% | -14.0%
COc1ccc(Nc2nc(-c3ccc(OC)cc3)cs2)cc1 | -7.4% | -26.9% | -0.7% | 27.6% | -6.1% | -1.2%
COCCCOc1cc(NCc2ccccc2)c2ncn(C(C)C)c2c1 | -4.8% | / | 56.2µM* | -34.1% | / | /
SMILES | PLK1 PBD inh | G9a inh | JMJD2A Tudor inh | HP1b binding inh | Sfp PPTase inh | BAZ2B block
COc1ccc(CNC(=O)c2cc3cccc4c3n2CC(C)S4)cc1OC (stereo not given) | / | -43.3%[59 µM] | -27.6% | 13.8% | / | ?
c1ccc2c(c1)nc(N1CCCCCC1)c1ccccc12 | -21.6% | 81.4% | 17.8µM* | 290.2% | -1.6% | 128.9%
CCOC(=O)c1cc(-c2ccccc2)n(CCC(=O)NC2CCCCC2)c1C | / | ? | -1.3% | -8.9% | / | -26.4%
Cc1ccc2c(c1)c1nnc(SCC(=O)Nc3ccc(N(C)C)cc3)nc1n2CC(=O)O | -15.8% | 25.1µM* | ? | -1.3% | 79.4µM* | ?
Cc1ccc(NC(=O)c2cccc(S(=O)(=O)N3CCc4ccccc4C3)c2)nc1 | -8.0% | 3.0%[0.501 µM] | -9.5% | 22.5% | / | 11.4%
O=C(OCCCN1CCOCC1)c1ccc(O)c(O)c1 | -7.4% | 12.6µM* | 31.6µM* | 21.9% | ? | -28.7%
C=CCSC1=N/C(=C\C=C\c2ccco2)C(=O)S1 | ? | 7.08µM* | 44.7µM* | 39.8µM* | 56.2µM* | 10µM*
CCOC(=O)c1c(-c2cccc(C)c2)csc1NC(=O)C1CC=CCC1C(=O)O (stereo not given) | ? | 15.2%[59 µM] | -1.4% | 21.1% | -20.4% | -7.9%
N[C@](CC1c2ccccc2Oc2ccccc21)(C(=O)O)[C@@H]1C[C@@H]1C(=O)O | / | / | / | / | -5.0% | /
C=Cc1ccc(Cn2c(C(=O)O)c(CNC3CCCCC3)c3ccc(C)cc32)cc1 | / | ? | -14.5% | 20.7% | / | -12.3%
